From PubChem BioAssay (EPA / NIEHS)
The source made the active and inactive calls. The calls were made as follows: active = hit-call score of the fitted dose curve at least 0.9, where 1 is the maximum; inconclusive = response in the unintended direction; inactive = score below 0.9.

Assay: LTEA_HepaRG_LDH_cytotoxicity: Cytotoxicity Assessment in the Life Technologies and Expression Analysis (LTEA) Assay (AID 2283563)
Procedure: LTEA_HepaRG is a cell based, multiplexed-readout assay that uses HepaRG, a human liver cell line, with measurements taken at 48 hours after chemical dosing on a 96-well plate.LTEA_HepaRG_LDH_cytotoxicity is one of 102 assay component(s) measured in the LTEA HepaRG cell culture assay. It is a marker of cell viability / cytotoxicity.Data from the assay component LTEA_HepaRG_LDH_cytotoxicity was analyzed into 1 endpoint. This assay endpoint, LTEA_HepaRG_LDH_cytotoxicity, was analyzed in the positive fitting direction relative to DMSO as the negative control and baseline of activity. Using a type of inducible reporter, measures of mRNA induction for loss-of-signal activity can be used to understand cell death. To generalize the intended target to other relatable targets, this assay endpoint is annotated to the cell cycle intended target family, where the subfamily is proliferation.
A total of 1060 chemcials from the ToxCast library were tested in eight-point concentration-response experiments. Cell culture and cytotoxicity assays were conducted at Thermo Fisher Scientific's Custom Services facility (Madison, WI). A single lot of human HepaRG cells (Thermo Fisher Scientific, Frederick, MD) was used for the cell culture experiments. 96-well format collagen type I coated plates of human HepaRG cells were prepared using established methods. Briefly, cryopreserved HepaRG cells were thawed, plated at a density of approximately 100,000 cells/well in HepaRG Thaw, Plate, and General Purpose media (HPRG770, Thermo Fisher Scientific), and incubated for 48 hours. 0.5% DMSO was selected as vehicle control to balance the requisite need of DMSO in HepaRG cultures to maintain differentiation (for example, baseline metabolism, proportions of hepatocytes vs. cholangiocytes), while enabling further hepatic receptor pathway activation (for example, PXR and CAR) in response to chemical exposure. 48 hours after plating, the culture medium was replaced with HepaRG Serum-Free Incudtion Media. Cells were exposed to each test chemical in duplicate and maintained in CO2 incubators for another 48 hours. Chemical plates were thawed to room temperature and 200x concentrations of treatment groups were prepared. 8-point conentration-reponse curves were made with the highest exposure at 100 uM, followed by half-log dilutions, all in 0.5% DMSO. Each test plate contained variouse controls, induction positive controls (1mM phenobarbital), cytotoxicity positive controls ([…] aflatoxin B1), vehicle controls (0.5% DMSO), and total lysis controls (0.5% DMSO). Cell morphology images were taken using an Essen IncuCyte FLR automated microscope, with six 96-well plates imaged in about 24 minutes. Images were captured and exported and JPEG files. Spent culture media was transfered to black-well plates for the LDH assay, and remaining media was sorted at -80 C for later use. Cells were treated with RLT buffer and frozen until shipped for gene expression analysis. Total RNA was isolated from the cell suspension in 75 uL of Buffer RLT (Qiagen, Germantown, MD 20874) by Quintiles/Expression Analysis (Durham, NC) using a custom isolation procedure. Total RNA from each plate well was transferred to a preamplification plate. Fluidigm's 96.96 Dynamic ArrayTM (Fluidigm, Amsterdam, the Netherlands) technology was used for gene expression analyses by quantitative reverse transcription polymerase chain reaction (qRT-PCR, performed by Quintiles/Expression Analysis, Durham, NC)89. Standard TaqManTM Assays (Applied Biosystems/ThermoFisher Scientific, Foster City, CA) were used to assess the expression of 93 genes selected based on their selectivity and sensitivity to important hepatic receptors known to be modulated by environmental chemicals; importance in human hepatocyte functionality; and hepatotoxicity. […]
In the case of `CC(=NC#N)N(C)Cc1ccc(Cl)nc1`, the outcome is reported as “inactive”. In the case of `CCCCN(CC)c1c([N+](=O)[O-])cc(C(F)(F)F)cc1[N+](=O)[O-]`, the outcome is reported as “inactive”. In the case of `COP(=O)(OC)OC(Br)C(Cl)(Cl)Br` (stereo not given), the outcome is reported as “inactive”. With `CCNc1nc(Cl)nc(NC(C)(C)C#N)n1` the outcome was “inactive”. In the case of `O=[N+]([O-])c1cc(C(F)(F)F)c(Cl)c([N+](=O)[O-])c1Nc1ncc(C(F)(F)F)cc1Cl`, the AC50 is reported as 48.4 µM (active). For `CN1COCN(Cc2cnc(Cl)s2)C1=N[N+](=O)[O-]`, the outcome was “inactive”. For `CCc1cccc(C)c1N(C(=O)CCl)C(C)COC` (stereo not given), the outcome was “inactive”. For `CN(C)C(=O)Nc1cccc(C(F)(F)F)c1`, the outcome was “inactive”. In the case of `CCOP(=S)(OCC)OC(Cl)C(Cl)(Cl)Cl` (stereo not given), the outcome is reported as “inactive”. In the case of `CC(COc1ccc(Oc2ccccc2)cc1)Oc1ccccn1` (stereo not given), the outcome is reported as “inactive”. For `CCOP(=S)(OCC)Oc1ccc([N+](=O)[O-])cc1`, the outcome was “inactive”. In the case of `N#CSCSC#N`, the AC50 is reported as 75.7 µM (active). In the case of `CCC(=O)Nc1ccc(Cl)c(Cl)c1`, the outcome is reported as “inactive”. With `COP(=O)(OC)C(O)C(Cl)(Cl)Cl` (stereo not given) the outcome was “inactive”. With `Nc1c(Cl)cc([N+](=O)[O-])cc1Cl` the outcome was “inactive”. In the case of `CCOC(=O)CC(SP(=O)(OC)OC)C(=O)OCC` (stereo not given), the outcome is reported as “inactive”. In the case of `CC(C)=CC1C(C(=O)OCN2C(=O)C3=C(CCCC3)C2=O)C1(C)C` (stereo not given), the outcome is reported as “inactive”. For `CC(Oc1cccc(Cl)c1)C(=O)O` (stereo not given), the outcome was “inactive”. With `FC(F)C(F)(F)OCC(Cn1cncn1)c1ccc(Cl)cc1Cl` (stereo not given) the AC50 was 75.2 µM (active). For `CC(C1CC1)C(O)(Cn1cncn1)c1ccc(Cl)cc1` (stereo not given), the outcome was “inactive”. For `CC1(C(=O)Nc2ccc(O)c(Cl)c2Cl)CCCCC1`, the outcome was “inactive”. For `CCCCOC(=O)[C@@H](C)Oc1ccc(Oc2ccc(C#N)cc2F)cc1`, the outcome was “inactive”. In the case of `CCCSP(=O)(OCC)Oc1ccc(Br)cc1Cl` (stereo not given), the outcome is reported as “inactive”. For `CCOP(=S)(OCC)Oc1ccc2c(C)c(Cl)c(=O)oc2c1`, the outcome was “inactive”. For `O=c1ccc(=O)[nH][nH]1`, the outcome was “inactive”. For `CSc1nc(NC(C)C)nc(NC(C)C)n1`, the outcome was “inactive”. In the case of `COP(=O)(OC)SCn1c(=O)oc2cc(Cl)cnc21`, the AC50 is reported as 74.2 µM (active). For `CCOP(=S)(OCC)Oc1cc(C)nc(C(C)C)n1`, the outcome was “inactive”. In the case of `COc1cc(OC)nc(Sc2cccc(Cl)c2C(=O)O)n1`, the outcome is reported as “inactive”. With `CCc1cnc(C2=NC(C)(C(C)C)C(=O)N2)c(C(=O)O)c1` (stereo not given) the outcome was “inactive”. With `C=C(C)[C@H]1Cc2c(ccc3c2O[C@@H]2COc4cc(OC)c(OC)cc4[C@@H]2C3=O)O1` the AC50 was 6.74 µM (active). With `CCCCSP(=O)(SCCCC)SCCCC` the AC50 was 63.5 µM (active). For `CCOP(=S)(Oc1cnc(C(C)(C)C)nc1)OC(C)C` (stereo not given), the outcome was “inactive”. With `CCOP(=O)(OCC)Oc1cc(C)nc(C(C)C)n1` the outcome was “inactive”. For `COP(=O)(NC(C)=O)SC` (stereo not given), the outcome was “inactive”. In the case of `C#CC(C)(C)NC(=O)c1cc(Cl)cc(Cl)c1`, the outcome is reported as “inactive”. With `Nc1nc(N)nc(NC2CC2)n1` the outcome was “inactive”. In the case of `CC(C)[C@H](C(=O)O[C@H](C#N)c1cccc(Oc2ccccc2)c1)c1ccc(Cl)cc1`, the outcome is reported as “inactive”. In the case of `CCCCOC(=O)c1ccccc1C(=O)O`, the outcome is reported as “inactive”. In the case of `CSc1nnc(C(C)(C)C)c(=O)n1N`, the outcome is reported as “inactive”.
